From PubChem BioAssay (NCATS) come the findings set out here.

Records with an inconclusive call do not appear. Values without a mark were called inactive. Unless noted, calls follow the shape of the dose curve; as a rule, active = well fitted cell-killing curve with a large enough effect; inconclusive = small, poorly fitted or top-dose-only effect; inactive = flat fitted curve, though single readings scatter.

The first experiment is described as follows: Cell Viability - LYMP1-002 - Assay at 40 hr (AID 994).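 Also: 0% = DMSO only and full inhibition = 92 µM tetraoctylammonium bromide; nearly all actives have a fitted effect of over 60% in size.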 The settings on record: LYMP1-002 lymphoblastoid cell viability; series mostly up to 92.2 µM; viability change, negative = cytotoxic: at the top concentration. The gist of the method: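 qHTS cytotoxicity; 2500 cells/well, 5 hr 37 C settle, compound 40 hr 37 C. CellTiter-Glo, 30 min RT, luminescence (ATP). Concentration-response, Hill fit → AC50. Pos. ctrl tetraoctylammonium bromide.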
As for `CC(=O)c1ccccc1[N+](=O)[O-]`, the “viability change, negative = cytotoxic” value was -9.03%.

For `CCCCCCCN`, the “viability change, negative = cytotoxic” value was -5.79%.

On to `FC(F)(F)c1ccccc1Cl`, for which the “viability change, negative = cytotoxic” value was -4.9%.

In the case of `O=C(O)c1cccc(Cl)c1Cl`, the “viability change, negative = cytotoxic” value was 3.98%.

On to `NC(=O)NC(N)=O`, for which the “viability change, negative = cytotoxic” value is 3.09%.

Regarding `C/C=C1\CC2C=CC1C2` (stereo not given), the “viability change, negative = cytotoxic” value is 3.32%.

As to `Cc1ccccc1C=O`, the “viability change, negative = cytotoxic” value is 3.17%.

On to `CCC(O)C(C)(C)C` (stereo not given), for which the “viability change, negative = cytotoxic” value was -10.2%.

Turning to `CCOC(=O)OCC`, the “viability change, negative = cytotoxic” value was -2.47%.

Consider `CC(=O)OCc1ccco1`, for which the “viability change, negative = cytotoxic” value was 12.6%.

Regarding `c1ccc2c(c1)Oc1ccccc1S2`, the “viability change, negative = cytotoxic” value is -8.62%.

For `Cc1ccc2ccccc2c1[N+](=O)[O-]`, the “viability change, negative = cytotoxic” value was -5.64%.

For the compound `CC=O`, the “viability change, negative = cytotoxic” value was -3.5%.

For `CNc1ccccc1`, the “viability change, negative = cytotoxic” value is 2.46%.

As for `CC(C)=CCl`, the “viability change, negative = cytotoxic” value was 1.57%.

Regarding `O=C(O)c1ccc(Cl)cc1Cl`, the “viability change, negative = cytotoxic” value is -0.343%.

As for `C=C(C)C(=O)OCC(C)O` (stereo not given), the “viability change, negative = cytotoxic” value is -12.1%.

`NC(=O)CCCCC(N)=O`: the “viability change, negative = cytotoxic” value is -3.45%.

Consider `CN(C)CCCNCCCN`, for which the “viability change, negative = cytotoxic” value is -19.4%.

As for `C=CCCC`, the “viability change, negative = cytotoxic” value is -9.42%.

For `CO[Si](CCCNCCC[Si](OC)(OC)OC)(OC)OC`, the “viability change, negative = cytotoxic” value is -1.21%.

On to `CC(=O)Nc1cccc(N)c1`, for which the “viability change, negative = cytotoxic” value was -2.81%.

Turning to `Cc1cccc2ccccc12`, the “viability change, negative = cytotoxic” value was -1.53%.

For `Cc1cc(C)c(N)cc1C`, the “viability change, negative = cytotoxic” value was -6.11%.

Regarding `Nc1cc(Cl)c(N)c(Cl)c1`, the “viability change, negative = cytotoxic” value was -12.5%.

`CCC(C)(C)C`: the “viability change, negative = cytotoxic” value is 2.64%.

Regarding `CCNc1cc(O)ccc1C`, the “viability change, negative = cytotoxic” value was -10.4%.

Regarding `Cc1cc(C)cc(O)c1`, the “viability change, negative = cytotoxic” value is -9.15%.

As for `COc1ccc(N=[N+]([O-])c2ccc(OC)cc2)cc1`, the “viability change, negative = cytotoxic” value is -11.3%.

Regarding `CCOCC(=O)O`, the “viability change, negative = cytotoxic” value is -0.0165%.

With `O=C(O)c1ccc(Cl)c(Cl)c1`, the “viability change, negative = cytotoxic” value is -1.43%.

With `Nc1cccc2c(=O)[nH][nH]c(=O)c12`, the “viability change, negative = cytotoxic” value is -9.27%.

As for `O=C(Cl)c1c(Cl)cccc1Cl`, the “viability change, negative = cytotoxic” value was -5.27%.

In the case of `C=CCCCC`, the “viability change, negative = cytotoxic” value was 3.39%.

On to `CCCCCCC(=O)O`, for which the “viability change, negative = cytotoxic” value is -4.22%.

Take `Cc1cscn1`: the “viability change, negative = cytotoxic” value was -5.01%.

On to `O=C(Cl)c1cccc([N+](=O)[O-])c1`, for which the “viability change, negative = cytotoxic” value was -3.75%.

As to `O=P(O)(OCc1ccccc1)OCc1ccccc1`, the “viability change, negative = cytotoxic” value is -10.4%.

With `CC(C)N(C)C`, the “viability change, negative = cytotoxic” value was 1.06%.

With `Cc1ccc(S(=O)(=O)NC2CCCCC2)cc1`, the “viability change, negative = cytotoxic” value was -7.7%.

The nature of the next experiment: qHTS Assay for Identification of Small Molecule Inducers of Hypoxia Response (AID 2120; active = well fitted curve in the direction sought with a large enough effect in the signal ratio, with a control signal flat, not every such curve was filed as active; the % refers to the signal ratio; also: 0% is about no effect). The settings on record: hypoxia response reporter cells, beta-lactamase ratio readout; series mostly up to 104 µM; activation: at the top concentration. The gist of the method:
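Read-out: CCF4 FRET emission ratio 460nm/530nm (excitation 405nm), converted to %Activity, with AC50 fitted across a compound titration. ME-180 cells carried an HRE-driven beta-lactamase reporter; compound exposure 17 h, 37 degrees C.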
(Quantitative high-throughput screening tests each substance at several concentrations.)
As for `CC(=O)c1ccccc1[N+](=O)[O-]`, the “activation” value was -0.1%.

Consider `CCCCCCCN`, for which the “activation” value was 1.11%.

With `FC(F)(F)c1ccccc1Cl`, the “activation” value is 1.57%.

In the case of `O=C(O)c1cccc(Cl)c1Cl`, the “activation” value is 0.221%.

Take `NC(=O)NC(N)=O`: the “activation” value is -0.564%.

Take `C/C=C1\CC2C=CC1C2` (stereo not given): the “activation” value is 0.293%.

For the compound `Cc1ccccc1C=O`, the “activation” value was 1.84%.

Take `CCC(O)C(C)(C)C` (stereo not given): the “activation” value is 0.858%.

Turning to `CCOC(=O)OCC`, the “activation” value was -0.087%.

As for `CC(=O)OCc1ccco1`, the “activation” value was 1.19%.

With `c1ccc2c(c1)Oc1ccccc1S2`, the “activation” value was 0.302%.

On to `Cc1ccc2ccccc2c1[N+](=O)[O-]`, for which the “activation” value was 0.0403%.

On to `CC=O`, for which the “activation” value was 0.311%.

`CNc1ccccc1`: the “activation” value was 2.69%.

Turning to `CC(C)=CCl`, the “activation” value is -1.3%.

On to `O=C(O)c1ccc(Cl)cc1Cl`, for which the “activation” value was 0.141%.

Regarding `C=C(C)C(=O)OCC(C)O` (stereo not given), the “activation” value was -0.058%.

On to `NC(=O)CCCCC(N)=O`, for which the “activation” value is 1.52%.

With `CN(C)CCCNCCCN`, the “activation” value was 0.809%.

Turning to `C=CCCC`, the “activation” value was 1.17%.

Take `CO[Si](CCCNCCC[Si](OC)(OC)OC)(OC)OC`: the “activation” value is 0.595%.

In the case of `CC(=O)Nc1cccc(N)c1`, the “activation” value is 0%.

On to `Cc1cccc2ccccc12`, for which the “activation” value is 1.21%.

Turning to `Cc1cc(C)c(N)cc1C`, the “activation” value was -0.604%.

`Nc1cc(Cl)c(N)c(Cl)c1`: the “activation” value was 0.507%.

For `CCC(C)(C)C`, the “activation” value is 0.242%.

Turning to `CCNc1cc(O)ccc1C`, the “activation” value is -0.604%.

Take `Cc1cc(C)cc(O)c1`: the “activation” value was -0.058%.

As for `COc1ccc(N=[N+]([O-])c2ccc(OC)cc2)cc1`, the “activation” value was 1.52%.

For `CCOCC(=O)O`, the “activation” value is 0.906%.

For `O=C(O)c1ccc(Cl)c(Cl)c1`, the “activation” value is 0.186%.

Turning to `Nc1cccc2c(=O)[nH][nH]c(=O)c12`, the “activation” value was 1.07%.

On to `O=C(Cl)c1c(Cl)cccc1Cl`, for which the “activation” value is 0.927%.

As for `C=CCCCC`, the “activation” value was 0.951%.

Turning to `CCCCCCC(=O)O`, the “activation” value is 0.761%.

Take `Cc1cscn1`: the “activation” value is -0.633%.

In the case of `O=C(Cl)c1cccc([N+](=O)[O-])c1`, the “activation” value was 0.464%.

With `O=P(O)(OCc1ccccc1)OCc1ccccc1`, the “activation” value was 0.288%.

Regarding `CC(C)N(C)C`, the “activation” value was 0.546%.

`Cc1ccc(S(=O)(=O)NC2CCCCC2)cc1`: the “activation” value was 0.906%.
